Screening results as filed in PubChem.
M4 PAM – positive allosteric modulators of human muscarinic M4 receptor; activation, % at 3 µM; CHO-K1 hM4/Gqi5, Fluo-8 calcium fluorescence, ACh EC20; 0% = ACh EC20, 100% = maximal ACh; AID 624126; P08173; hit rate 0.4% among 360,000;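 active = activation above its plate's cutoff, the mean activation of sample wells plus 3 SD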
Target sequence (P08173 whole entry, looked up): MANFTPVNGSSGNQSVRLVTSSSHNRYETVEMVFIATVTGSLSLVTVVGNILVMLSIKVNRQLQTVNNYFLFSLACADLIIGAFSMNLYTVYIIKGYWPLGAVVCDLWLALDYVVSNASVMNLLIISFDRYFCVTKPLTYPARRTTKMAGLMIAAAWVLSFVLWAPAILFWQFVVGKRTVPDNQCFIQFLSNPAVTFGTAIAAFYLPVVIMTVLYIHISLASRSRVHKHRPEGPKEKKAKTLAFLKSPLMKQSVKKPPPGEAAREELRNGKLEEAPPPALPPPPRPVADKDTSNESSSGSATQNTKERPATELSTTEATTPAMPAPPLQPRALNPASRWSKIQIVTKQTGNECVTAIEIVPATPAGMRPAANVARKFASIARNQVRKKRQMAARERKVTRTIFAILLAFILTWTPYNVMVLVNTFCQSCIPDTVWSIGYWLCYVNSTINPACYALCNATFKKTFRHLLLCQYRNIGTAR
M4 ag – agonists of human muscarinic M4 receptor (CHRM4). activation, % at 3 µM. P08173. hit rate 0.14% among 360,000. CHO-K1 hM4/Gqi5, Fluo-8 calcium fluorescence; vehicle 0%, full acetylcholine response 100%;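 active = activation above the run mean over all test wells plus 3 SD, cut at about 32% in these data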;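 note: peak over basal fluorescence ratio per well then scaled between controls; 0% = DMSO wells and 100% = acetylcholine at EC100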
CHRM4 antagonist – CHRM4 antagonism in calcium assay; P08173; CHO-hM4 cells, ACh EC80, Fluo-8 calcium fluorescence; inhibition, % at 3 µM; hit rate 0.73% among 360,000;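 active = inhibition above its plate's cutoff, the mean inhibition of sample wells plus 3 SD, cut at about 27% in these data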;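 note: 0% = acetylcholine EC80 with DMSO and 100% = DMSO without agonist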
M1 PAM parental – M1 PAM counterscreen hit in parental CHO-K1 cells; ATP EC20, Fluo-8 calcium fluorescence; 0% at ATP EC20, 100% at ATP max; activation, % at 3 µM; hit rate 0.02% among 360,000; AID 602247;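 active = activation above the run cutoff, the mean activation of all test compounds plus 3 SD, cut at about 40% in these data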;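 note: peak over basal fluorescence ratio in a 140 s read after ATP addition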
CHO-K1 Ca antag – M1 antagonist counterscreen hit in parental CHO-K1 cells | ATP-induced calcium, Fluo-8 fluorescence | inhibition, % at 3 µM | hit rate 0.6% among 360,000 | AID 602250;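 active = inhibition above a per-plate cutoff, the plate's mean sample inhibition plus 3 SD, cut at about 24% in these data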;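 note: 0% = DMSO plus EC80 ATP and 100% = DMSO alone without ATP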
M1 ag parental – nonselective activator or artifact in parental CHO-K1 cells. Fluo-8 calcium fluorescence; scaled to maximal ATP response, vehicle zero. activation, % at 3 µM. hit rate 0.48% among 360,000. AID 602248; in the data active = activation above about 15%;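 note: untransfected CHO-K1 host cells lacking M1 receptor as counterscreen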
Active calls of the source: *. Shown are actives, neighbours in structure and some others; about 2% of the full set was active somewhere.

What do the screens show for `O=C(CSc1nnc(NC(=O)c2ccco2)s1)Nc1ccccc1F`?
M4 PAM: 24.5*; M4 ag: 1.6; CHRM4 antagonist: -1.6; M1 PAM parental: 10.5; CHO-K1 Ca antag: -13.5; M1 ag parental: 2.0

What do the screens show for `Cc1cc(C)nc(Nc2n[nH]c(-c3ccc(C(C)(C)C)cc3)n2)n1`?
M4 PAM: 6.6; M4 ag: 2.5; CHRM4 antagonist: -14.2; M1 PAM parental: 12.7; CHO-K1 Ca antag: -13.7; M1 ag parental: 0.5

What do the screens show for `CCOC(=O)NC1c2ccccc2Oc2ccccc21`?
M4 PAM: -5.9; M4 ag: -0.9; CHRM4 antagonist: -0.4; M1 PAM parental: 3.3; CHO-K1 Ca antag: -6.1; M1 ag parental: 0.2

What do the screens show for `O=C(CCN1C(=O)C2CC=CCC2C1=O)Nc1ccccc1Cl` (stereo not drawn)?
M4 PAM: 14.7; M4 ag: 1.1; CHRM4 antagonist: 0.1; M1 PAM parental: -2.8; CHO-K1 Ca antag: -3.7; M1 ag parental: 0.3

What do the screens show for `Cn1c(=O)[nH]c(=O)c2c1nc(N1CCCCC1)n2C/C=N/NC(=O)c1cc(Br)ccc1O`?
M4 PAM: 1.6; M4 ag: 1.5; CHRM4 antagonist: -3.5; M1 PAM parental: -9.3; CHO-K1 Ca antag: 5.1; M1 ag parental: 26.0*

What do the screens show for `O=C(CCc1ccccc1)N1CCN(c2ccc([N+](=O)[O-])cc2)CC1`?
M4 PAM: 29.4*; M4 ag: 10.5; CHRM4 antagonist: -0.5; M1 PAM parental: 2.2; CHO-K1 Ca antag: -3.6; M1 ag parental: 3.9

How did COc1ccc(CCNC(=O)CCC(=O)c2cccs2)cc1OC do in these assays?
M4 PAM: -6.3; M4 ag: -0.1; CHRM4 antagonist: 1.9; M1 PAM parental: -25.6; CHO-K1 Ca antag: 27.5*; M1 ag parental: -0.3

What do the screens show for `CCc1ccc(NC(=O)CCCOc2cc(=O)n(C)c3ccccc23)cc1`?
M4 PAM: 1.9; M4 ag: -0.7; CHRM4 antagonist: 5.3; M1 PAM parental: 16.9; CHO-K1 Ca antag: -5.9; M1 ag parental: 0.2

How did CCN(CC)c1nc2c(c(=O)n(C)c(=O)n2C)n1CCCc1ccccc1 do in these assays?
M4 PAM: -1.5; M4 ag: 1.7; CHRM4 antagonist: -8.8; M1 PAM parental: 17.0; CHO-K1 Ca antag: -16.0; M1 ag parental: 4.8

Results for Cc1occc1-c1nnc(SCC(=O)NCCc2ccccc2)n1C(C)c1ccccc1 (stereo not drawn) ?
M4 PAM: 4.5; M4 ag: 2.2; CHRM4 antagonist: -14.4; M1 PAM parental: 5.6; CHO-K1 Ca antag: 0.6; M1 ag parental: 0.7

How did CCOc1ccc(CCNC(=O)c2cccc(S(=O)(=O)N3CC(C)OC(C)C3)c2)cc1OCC (stereo not drawn) do in these assays?
M4 PAM: -5.3; M4 ag: 4.8; CHRM4 antagonist: -5.4; M1 PAM parental: 2.5; CHO-K1 Ca antag: 0.7; M1 ag parental: 0.6

How did COC(=O)C1=CN(CCCN2CCCC2=O)C=C(C(=O)OC)C1c1ccccc1C(F)(F)F do in these assays?
M4 PAM: 3.2; M4 ag: 2.8; CHRM4 antagonist: 2.9; M1 PAM parental: -3.4; CHO-K1 Ca antag: 9.2; M1 ag parental: 0.0

What do the screens show for `CCOC(=O)CNC(=O)C(NC(=O)C1CCC(C)CC1)C(C)CC` (stereo not drawn)?
M4 PAM: 2.9; M4 ag: 0.9; CHRM4 antagonist: 0.9; M1 PAM parental: 5.1; CHO-K1 Ca antag: 0.7; M1 ag parental: 0.0

What do the screens show for `CCc1ccc(CN(C)C(=O)c2cc(COc3cccc4cnccc34)on2)cc1`?
M4 PAM: -10.3; M4 ag: 15.9; CHRM4 antagonist: 19.4; M1 PAM parental: -18.3; CHO-K1 Ca antag: 25.1*; M1 ag parental: 10.3

Results for Cc1ccc(OCCn2cncn2)c([N+](=O)[O-])c1 ?
M4 PAM: 0.8; M4 ag: 0.1; CHRM4 antagonist: -0.5; M1 PAM parental: 17.2; CHO-K1 Ca antag: -1.0; M1 ag parental: 19.1*

What do the screens show for `O=C1C(=Cc2cccn2-c2ccccc2)C(=O)c2ccccc21`?
M4 PAM: 1.3; M4 ag: 0.9; CHRM4 antagonist: -0.7; M1 PAM parental: 17.0; CHO-K1 Ca antag: -5.5; M1 ag parental: 15.3*

How did CCc1ccc(-c2cc3c(=O)n(CC(=O)NCCCN4CCC(Cc5ccccc5)CC4)nc(C)n3n2)cc1 do in these assays?
M4 PAM: -10.5; M4 ag: 7.0; CHRM4 antagonist: 39.7*; M1 PAM parental: -7.5; CHO-K1 Ca antag: 13.4; M1 ag parental: 3.4

How did Cn1ncc([N+](=O)[O-])c1C(=O)N/N=C/c1ccc(F)cc1 do in these assays?
M4 PAM: 30.6*; M4 ag: 1.1; CHRM4 antagonist: 6.6; M1 PAM parental: 11.9; CHO-K1 Ca antag: -5.0; M1 ag parental: -0.1

Results for CC(=O)Nc1c(Nc2ccccc2)c2ccccc2oc1=O ?
M4 PAM: 1.1; M4 ag: 1.7; CHRM4 antagonist: -7.8; M1 PAM parental: 6.4; CHO-K1 Ca antag: 18.2; M1 ag parental: 15.3*

How did O=C(Cc1cccs1)Nc1ccc(-c2nnc(-c3ccco3)o2)cc1 do in these assays?
M4 PAM: 2.5; M4 ag: 1.6; CHRM4 antagonist: -4.3; M1 PAM parental: -14.8; CHO-K1 Ca antag: 20.3; M1 ag parental: 0.8

How did C=CCn1c(=N)n(CC(=O)c2cccc([N+](=O)[O-])c2)c2ccccc21 do in these assays?
M4 PAM: -0.6; M4 ag: -0.3; CHRM4 antagonist: 1.0; M1 PAM parental: 19.8; CHO-K1 Ca antag: -5.8; M1 ag parental: 0.4

Results for CCCCNC(=S)Nc1ccc([N+](=O)[O-])cc1 ?
M4 PAM: -6.5; M4 ag: 9.3; CHRM4 antagonist: 14.8; M1 PAM parental: -16.1; CHO-K1 Ca antag: 34.4*; M1 ag parental: 13.4

How did CC[C@]12c3[nH]c4ccc(Cl)cc4c3CCN1C(=O)[C@@H](CC(=O)NCc1ccc(OC)c(OC)c1)C[C@@H]2C(=O)N1CCN(C(=O)C2CC2)CC1 do in these assays?
M4 PAM: -7.3; M4 ag: 1.1; CHRM4 antagonist: 3.2; M1 PAM parental: 6.0; CHO-K1 Ca antag: -11.5; M1 ag parental: 0.0

What do the screens show for `C=CCN1C(=O)/C(=C2/Sc3ccccc3N2CC)SC1=S`?
M4 PAM: -5.9; M4 ag: -0.6; CHRM4 antagonist: -8.4; M1 PAM parental: 7.0; CHO-K1 Ca antag: -8.0; M1 ag parental: -0.1

How did O=C(Nc1ccc(O)cc1)c1ccc2c(c1)C(=O)N(N1C(=O)c3ccccc3C1=O)C2=O do in these assays?
M4 PAM: 3.8; M4 ag: 1.4; CHRM4 antagonist: -5.9; M1 PAM parental: 12.8; CHO-K1 Ca antag: -13.5; M1 ag parental: 1.6

Results for CCOC(=O)c1cnc2ccc(Cl)cc2c1NCCN(C)C ?
M4 PAM: 26.9*; M4 ag: 3.8; CHRM4 antagonist: 3.6; M1 PAM parental: 8.0; CHO-K1 Ca antag: 5.5; M1 ag parental: 0.1

How did COc1ccc(NC2=NCC(=O)N2c2ccccc2F)c(OC)c1 do in these assays?
M4 PAM: 7.1; M4 ag: 0.6; CHRM4 antagonist: -6.3; M1 PAM parental: 7.5; CHO-K1 Ca antag: -13.9; M1 ag parental: 0.3
